# PubChem BioAssay (EPA / NIEHS)
# Records with an inconclusive call do not appear. Calls of active or inactive are those of the source. How the source made its calls, unless noted: active means hit-call score of the fitted dose curve at least 0.9, where 1 is the maximum; inactive means score below 0.9.
# Key:
# [1] = CCTE_Harrill_HTTr_Viability_MCF7: CCTE's 6-hour Cell Viability Assessment for the High-Throughput Transcriptomics (HTTr) Platform, in MCF-7 cells cultured in DMEM + 10% fetal bovine serum, Harrill Lab (AID 2284010)
# Procedure, shortened: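 Cells were dosed with chemicals in an eight-point dilution series, imaged 6 hours later for propidium iodide uptake, and the endpoint was analyzed by bidirectional fitting against DMSO as negative control.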
# [2] = CCTE_Harrill_HTTr_Apoptosis_MCF7: CCTE's 6-hour Apoptosis Assessment for the High-Throughput Transcriptomics (HTTr) Platform, in MCF-7 cells cultured in DMEM + 10% fetal bovine serum, Harrill Lab (AID 2284011)
# Procedure, shortened: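 MCF-7 cells in DMEM + 10% fetal bovine serum were exposed to chemicals for 6 hours over an eight-point dilution series. Caspase-3/7 activation was imaged by high content imaging with CellEvent Caspase 3/7 Green; bidirectional fitting used DMSO as baseline.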
# [3] = CCTE_Harrill_HTTr_CellCount_MCF7: CCTE's Cell Proliferation Assessment for the High-Throughput Transcriptomics (HTTr) Platform, Harrill Lab (AID 2284012; active means hit-call score of the fitted dose curve at least 0.9, where 1 is the maximum;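 further: count of Hoechst-stained nuclei per well by high-content imaging in MCF-7 cells; cells exposed to compound for six hours; intended direction is loss of nuclei count meaning fewer cells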)
# Procedure, shortened: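 Chemicals in eight-point dilution series are added to MCF-7 cells for six hours, nuclei are stained with Hoechst and imaged, and per-well nuclei counts are fitted in both directions relative to DMSO controls.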
# [4] = target: Estrogen receptor (Homo sapiens) (UniProt P03372); test: CCTE_Deisenroth_AIME_96WELL_LUC_Active: CCTE's 96-well Estrogen Receptor Transactivation Assay with AIME metabolic competence (ERTA luciferase; metabolism positive), Deisenroth Lab (AID 2284023; active means hit-call score of the fitted dose curve at least 0.9, where 1 is the maximum)
# Procedure, shortened: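 Chemicals pre-incubated 2 h with alginate-immobilized phenobarbital/beta-naphthoflavone-induced male Sprague Dawley rat liver S9, then medium transferred to VM7Luc4E2 cells for 24 h luciferase read-out. 10-point series 0.002 - 200 uM; fitted relative to 17beta-estradiol.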
# [5] = target: Estrogen receptor (Homo sapiens) (UniProt P03372); test: CCTE_Deisenroth_AIME_96WELL_LUC_Inactive: CCTE's 96-well Estrogen Receptor Transactivation Assay without AIME metabolic competence (ERTA luciferase; metabolism negative), Deisenroth Lab (AID 2284025; active means hit-call score of the fitted dose curve at least 0.9, where 1 is the maximum)
# Procedure, shortened: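 VM7Luc4E2 breast cells, luciferase read 24 h after dosing with medium pre-incubated 2 h on alginate-water lids (metabolism negative). 10-point series 0.002–200 uM, single technical replicate, n≥4; fit relative to 17beta-estradiol.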
# [6] = CCTE_Deisenroth_AIME_96WELL_CTox_Active: Cytotoxicity Assessment (CTOX) in CCTE's 96-well Estrogen Receptor Transactivation Assay with AIME metabolic competence (metabolism positive), Deisenroth Lab (AID 2284028; active means hit-call score of the fitted dose curve at least 0.9, where 1 is the maximum)
# Procedure, shortened: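 Chemicals (0.002–200 uM) were first incubated 2 h with alginate-immobilized phenobarbital/beta-naphthoflavone-induced male rat liver S9; conditioned medium then went onto VM7Luc4E2 cells for 24 h, with viability read by protease-substrate fluorescence, fitted bidirectionally.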
# Estrogen receptor (Homo sapiens), sequence (P03372 whole entry, looked up): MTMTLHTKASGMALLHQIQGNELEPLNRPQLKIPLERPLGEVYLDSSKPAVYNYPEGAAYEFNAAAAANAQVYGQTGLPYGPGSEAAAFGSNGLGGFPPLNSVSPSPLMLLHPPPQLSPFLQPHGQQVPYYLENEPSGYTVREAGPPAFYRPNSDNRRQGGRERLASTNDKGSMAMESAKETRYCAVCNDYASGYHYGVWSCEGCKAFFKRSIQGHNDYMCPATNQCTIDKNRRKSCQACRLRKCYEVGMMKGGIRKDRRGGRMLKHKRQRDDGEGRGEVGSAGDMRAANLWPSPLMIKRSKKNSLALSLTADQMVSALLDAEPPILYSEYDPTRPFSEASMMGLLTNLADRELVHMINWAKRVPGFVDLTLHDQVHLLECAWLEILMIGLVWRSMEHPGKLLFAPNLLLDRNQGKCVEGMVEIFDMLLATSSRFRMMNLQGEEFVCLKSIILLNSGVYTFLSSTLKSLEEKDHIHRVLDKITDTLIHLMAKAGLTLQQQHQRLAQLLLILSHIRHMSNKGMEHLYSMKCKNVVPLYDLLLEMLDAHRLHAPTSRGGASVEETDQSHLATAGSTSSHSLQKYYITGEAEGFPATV
smiles,measurement,setting,value
CCCCCCCO,outcome,[1],inactive
same,outcome,[2],inactive
same,outcome,[3],inactive
CC(C)[N+](C)(CCOC(=O)C1c2ccccc2Oc2ccccc21)C(C)C,outcome,[1],inactive
same,outcome,[2],inactive
same,outcome,[3],inactive
CCC(C)C(=O)OC (stereo not drawn),outcome,[1],inactive
same,outcome,[2],inactive
same,outcome,[3],inactive
CN(C)c1ccc2nc3ccc(=[N+](C)C)cc-3sc2c1,outcome,[1],inactive
same,outcome,[2],inactive
same,outcome,[3],inactive
COc1ccc(-c2coc3cc(O)cc(O)c3c2=O)cc1,outcome,[1],inactive
same,outcome,[2],inactive
same,outcome,[3],inactive
same,AC50,[4],2.14 µM (active)
same,AC50,[5],0.971 µM (active)
same,AC50,[6],75.9 µM (active)
O=C(O)CCCC(=O)O,outcome,[1],inactive
same,outcome,[2],inactive
same,outcome,[3],inactive
CCCCC(C=O)CC (stereo not drawn),outcome,[1],inactive
same,outcome,[2],inactive
same,outcome,[3],inactive
CC(=O)/C=C/C1C(C)=CCCC1(C)C (stereo not drawn),outcome,[1],inactive
same,outcome,[2],inactive
same,outcome,[3],inactive
Nc1ncnc2nc[nH]c12,outcome,[1],inactive
same,outcome,[2],inactive
same,outcome,[3],inactive
CCCCOCC(C)O (stereo not drawn),outcome,[1],inactive
same,outcome,[2],inactive
same,outcome,[3],inactive
C=CCCCCCCCCC=O,outcome,[1],inactive
same,outcome,[2],inactive
same,outcome,[3],inactive
CC=CC(=O)OCC(C)C,outcome,[1],inactive
same,outcome,[2],inactive
same,outcome,[3],inactive
O=C(O)/C=C/c1ccccc1,outcome,[1],inactive
same,outcome,[2],inactive
same,outcome,[3],inactive
CC(C)(CO)C(O)C(=O)NCCCO (stereo not drawn),outcome,[1],inactive
same,outcome,[2],inactive
same,outcome,[3],inactive
Cc1cccc(C(C)(C)C)c1O,outcome,[4],inactive
same,AC50,[5],121 µM (active)
same,outcome,[6],inactive
